The subject of assay [1] is P. falciparum NF54-pfs16-GFP early (I-III) stage gametocytes. In words: relative % inhibition of viable gametocyte number; higher = more gametocytocidal. To be noted: stage: early (I-III) gametocyte, incubation 72 h. The method, boiled down: (§1)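 Compound was tested in duplicate at 5 or 0.5 µM on magnet-isolated NF54 pfs16-GFP gametocytes, taken either early (I/IIa, day 2) or late (day 8) and plated at 10% parasitaemia, 0.1% haematocrit. Incubation ran 72 h at 37°C, 5% CO2, 5% O2, followed by overnight MitoTracker Red staining and confocal imaging. Relative inhibition, based on counts of elongated GFP objects with above-cut-off MitoTracker signal, was normalised to in-plate vehicle and positive-control wells.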

Assay [2] relates to P. falciparum NF54-pfs16-GFP late (IV-V) stage gametocytes. The description is as above. As to conditions: stage: late (IV-V) gametocyte, incubation 72 h. The method, boiled down:
as §1

The structures appear in SMILES notation.

Turning to `CCCCCCOC(=O)C1=C(C)NC(=O)NC1c1ccccc1F` (stereo not given), the relative % inhibition in assay [1] (0.5 µM) was 9.08%; in assay [1] (5 µM), 4.18%; in assay [2] (0.5 µM) it was -3.35%; in assay [2] (5 µM) it was 3.92%.
As to `Oc1c2c(nc3cc(-c4ccccc4)nn13)CCCC2`, the relative % inhibition was 3.76% in assay [1] (0.5 µM), -0.467% in assay [1] (5 µM), -4.66% in assay [2] (0.5 µM) and 57.1% in assay [2] (5 µM).
In the case of `C=CCc1c(C)nc2ccccc2c1O`, the relative % inhibition was 5.51% in assay [1] (0.5 µM), 13.3% in assay [1] (5 µM), 36.3% in assay [2] (0.5 µM) and 53.7% in assay [2] (5 µM).
With `FC(F)(F)c1cccc(Nc2nc(-c3ccccc3)nc3ncccc23)c1`, the relative % inhibition in assay [1] (0.5 µM) was 5.1%; in assay [1] (5 µM), -19.6%; in assay [2] (0.5 µM), 2.84%; in assay [2] (5 µM), -1.26%.
In the case of `COc1ccc(CCN2CCC(CN(C)Cc3cnn(-c4ccccc4)c3)CC2)cc1`, the relative % inhibition in assay [1] (0.5 µM) was 4.18%; in assay [1] (5 µM), 65.3%; in assay [2] (0.5 µM), 11.3%; in assay [2] (5 µM), -5.77%.
Regarding `CN1CCN(c2c3c(c(C#N)c4nc5ccccc5n24)CCC3)CC1`, the relative % inhibition in assay [1] (0.5 µM) was -35.3%; in assay [1] (5 µM), -26.5%; in assay [2] (0.5 µM), -1.94%; in assay [2] (5 µM) it was -8.14%.
With `CCOc1ccc2c(c1)CN(Cc1ccc(Cl)cc1)CO2`, the relative % inhibition in assay [1] (0.5 µM) stood at 15.1%; in assay [1] (5 µM), 84.1%; in assay [2] (0.5 µM) it was 16.2%; in assay [2] (5 µM), 41.4%.
Turning to `CCOC(=O)c1cnc2c(CC)cccc2c1O`, the relative % inhibition is -5.02% in assay [1] (0.5 µM), 0.0948% in assay [1] (5 µM), 21.6% in assay [2] (0.5 µM) and 45.2% in assay [2] (5 µM).
As to `Cc1cccc(-n2ncc3c(=O)[nH]c(-n4nc(C)cc4NC(=O)c4cc5ccccc5o4)nc32)c1`, the relative % inhibition in assay [1] (0.5 µM) was -5.22%; in assay [1] (5 µM), 49%; in assay [2] (0.5 µM) it was 100%; in assay [2] (5 µM) it was 102%.
On the same counts, the results for `COc1ccc(CNC(=O)c2cc3c(=O)n4ccccc4nc3n(CCc3ccccc3)c2=N)cc1` are 2.74%, 56.6%, -16.6% and -9.45%.
On the same counts, the results for `CCN(CC)CCCNc1nc(-c2ccc(Cl)cc2)nc2ccccc12` are 11.6%, 96.5%, 13.1% and 23.5%.
On to `OC(CNC1CCCCC1)Cn1c2ccc(I)cc2c2cc(I)ccc21` (stereo not given), for which the relative % inhibition in assay [1] (0.5 µM) came to 60.7%; in assay [1] (5 µM), 95.2%; in assay [2] (0.5 µM) it was 84.7%; in assay [2] (5 µM), 98.5%.
For the molecule `Cc1ccc(-c2cc3c(SCC(=O)Nc4cc(C(F)(F)F)ccc4Cl)nccn3n2)cc1`, the relative % inhibition in assay [1] (0.5 µM) was -5.62%; in assay [1] (5 µM), -12%; in assay [2] (0.5 µM) it was 14.7%; in assay [2] (5 µM), -15.9%.
For the molecule `CCCCOc1ccc(C(=O)Nc2cc(C)on2)cc1`, the relative % inhibition was 3% in assay [1] (0.5 µM), 12.9% in assay [1] (5 µM), -7.15% in assay [2] (0.5 µM) and 17.4% in assay [2] (5 µM).
As to `O=C(NC1CCCCC1)C(c1cccs1)N(CCc1ccccc1)C(=O)c1ccco1` (stereo not given), the relative % inhibition in assay [1] (0.5 µM) is 0.574%; in assay [1] (5 µM), 17.5%; in assay [2] (0.5 µM) it was 5.55%; in assay [2] (5 µM), 6.74%.
The like results for `CC1CN(C(=O)c2sc3ccccc3c2Cl)CC(C)O1` (stereo not given) were, in that order, -11.1%, 1.13%, 6.08% and -5.12%.
Regarding `COc1ccc(-c2c(C)nn3c(N)c(C#N)cnc23)cc1OC`, the relative % inhibition in assay [1] (0.5 µM) is -24.1%; in assay [1] (5 µM) it was 22.9%; in assay [2] (0.5 µM) it was 63.6%; in assay [2] (5 µM), 108%.
Consider `CCOC(=O)c1c(NC(=O)c2ccccc2)sc2c(O)c(CN(CC)CC)ccc12`, for which the relative % inhibition in assay [1] (0.5 µM) turned out to be 28.6%; in assay [1] (5 µM), 94.9%; in assay [2] (0.5 µM) it was 64.2%; in assay [2] (5 µM), 89.6%.
For the molecule `COc1ccccc1N1CCN(C(CNS(=O)(=O)c2ccc(Cl)cc2)c2cccnc2)CC1` (stereo not given), the relative % inhibition in assay [1] (0.5 µM) was -2.86%; in assay [1] (5 µM), 41.8%; in assay [2] (0.5 µM) it was -0.978%; in assay [2] (5 µM), 32.7%.
`COc1cc(SC)ccc1C(=O)N1CCCC(C)C1` (stereo not given): the relative % inhibition is -24.7% in assay [1] (0.5 µM), -6.96% in assay [1] (5 µM), 5.64% in assay [2] (0.5 µM) and 6.01% in assay [2] (5 µM).
As to `N=c1c2ccccc2nnn1-c1cccc(C(F)(F)F)c1`, the relative % inhibition amounted to 1.39% in assay [1] (0.5 µM), 17.4% in assay [1] (5 µM), 14.7% in assay [2] (0.5 µM) and 46.2% in assay [2] (5 µM).
Turning to `COc1ccc(C=C2SC(=N)N(c3ccccc3OC)C2=O)cc1`, the relative % inhibition was determined as 11% in assay [1] (0.5 µM), 63.6% in assay [1] (5 µM), 0% in assay [2] (0.5 µM) and 67.5% in assay [2] (5 µM).
In the case of `COc1ccc(C(=O)Nc2ccc3nc(N4CCCCC4)cc(C)c3c2)cc1OC`, the relative % inhibition is -8% in assay [1] (0.5 µM), 7.62% in assay [1] (5 µM), 3.3% in assay [2] (0.5 µM) and 51.2% in assay [2] (5 µM).
For the molecule `COc1ccc(C2C(C(=O)Nc3cccc(OC)c3)c3ccccc3C(=O)N2C2CCCCC2)cc1` (stereo not given), the relative % inhibition in assay [1] (0.5 µM) stood at 15.6%; in assay [1] (5 µM), 87.5%; in assay [2] (0.5 µM) it was 5.71%; in assay [2] (5 µM) it was 78.2%.
Regarding `CCOC(=O)C1=CN(C)C=C(C(=O)OCC)C1c1cc(Br)c(OCC)c(OC)c1`, the relative % inhibition in assay [1] (0.5 µM) is 38.1%; in assay [1] (5 µM), 89.7%; in assay [2] (0.5 µM), 16.5%; in assay [2] (5 µM) it was 37.9%.
Take `CSc1ccccc1C(=O)Nc1nc(-c2ccccn2)cs1`: the relative % inhibition is 27.3% in assay [1] (0.5 µM), 92.9% in assay [1] (5 µM), 19.1% in assay [2] (0.5 µM) and 96.9% in assay [2] (5 µM).
On the same counts, the results for `CCOc1ccc(CN2CCN(CC(O)COc3ccc(OCC(O)CN4CCN(Cc5ccc(OCC)cc5)CC4)cc3)CC2)cc1` (stereo not given) are 6.71%, 74.7%, -16.8% and 8.51%.
With `Cc1cc(C)c2nc(N3CCC(C(=O)NCCCN4CCC(N5CCCCC5)CC4)CC3)sc2c1`, the relative % inhibition is 8.57% in assay [1] (0.5 µM), 90.7% in assay [1] (5 µM), -24.9% in assay [2] (0.5 µM) and 44.2% in assay [2] (5 µM).
Consider `Cc1cc(=O)oc2c1ccc1oc(C(=O)c3ccccc3)c(C)c12`, for which the relative % inhibition in assay [1] (0.5 µM) is 8.22%; in assay [1] (5 µM), 5.4%; in assay [2] (0.5 µM), 17.2%; in assay [2] (5 µM) it was -4.53%.
The like results for `O=C(NCC(c1ccsc1)N1CCCCCC1)c1ccc(C(F)(F)F)cc1` (stereo not given) were, in that order, -5.22%, 0.803%, -0.775% and 5.04%.

The values are drawn from the supplement of paper PMC3842684.
